From PubChem BioAssay AID652105 (National Center for Advancing Translational Sciences (NCATS), 2013)
Hit rate of the full screen: of about 330,000 compounds, about 4,100 (1.2%) were called active. Another 2% or so got no clear call; they are omitted. What follows is part of a selection rich in actives, with near analogues and random picks from the rest. Values without a mark were called inactive. Rule for the calls: active = max response of -50% or lower; inconclusive = between -30% and -50%; inactive = -30% or higher.

Target: Phosphatidylinositol 5-phosphate 4-kinase type-2 alpha (Homo sapiens) (UniProt P48426)
Experiment: qHTS for Inhibitors of phosphatidylinositol 5-phosphate 4-kinase (PI5P4K); note: value at the top dose of about 77 µM
Conditions: PI5P4Kalpha enzyme, ADP-Glo luminescence, 60 min; active compounds read low
Excerpt: In addition to finding PI5P, we discovered the type II phosphatidylinositol 5-phosphate 4-kinase (PI5P4K) family (alpha, beta, gamma isoforms) that catalyze the conversion of PI5P to PI(4,5)P2. Alternatively, PI(4,5)P2 can also be synthesized through phosphatidylinositol-4-phosphate (PI4P) by the type I phosphatidylinositol 4-phosphate 5-kinases (PI4P5K). These PI5P4K enzymes therefore represent one way by which cells can regulate endogenous PI5P levels and play important roles in insulin signaling and in stress responses.
This proposal aims to identify and optimize specific modulators of human PI5P4K, phosphatidylinositol-5-phosphate 4-kinase (Type II PIPK), a family of kinases that regulate AKT signaling and tumor cell growth. In this project we aim to identify inhibitors of human PI5P4K using a quantitative high-throughput screening approach against the MLSMR containing ~400,000 small molecules.
NIH Chemical Genomics Center [NCGC]
NIH Molecular Libraries Probe Centers Network [MLPCN]
Assay Submitter (PI): Atsuo Sasaki, Beth Israel Deaconess Medical Center
2 microL of PI5P4Kalpha/substrate buffer (columns 1-2, 5-48) are dispensed into Greiner white solid bottom 1536-well assay plates; column 3 receives only PI5P4Kalpha buffer as 0x substrate controls; column 4 receives only substrate buffer as 0x PI5P4Kalpha controls. Final assay buffer consists of 0.038 M HEPES pH 7.4, 0.28 mM EGTA, 0.1% CHAPS, and 5% DMSO (final concentration). Compounds are then transferred via Kalypsys pin tool equipped with 1536-pin array (10 nL slotted pins, V&P Scientific, San Diego, CA). Following addition of compound, 1 microL of ATP (5 microM final concentration, all columns) is added to initiate the reaction. ATP is diluted in an assay buffer consisting of 0.02 M HEPES pH 7.4, 60 mM MgCl2, 15 microM ATP, and 0.1% CHAPS. The plates are then incubated at room temperature for 60 minutes. ADP-Glo reagent 1 is added (2 microL) and plates incubated for 45 minutes, before ADP-Glo reagent 2 (4 microL) is added and plates incubated for 30 minutes. They are then transferred to a ViewLux high-throughput CCD imager (PerkinElmer) wherein single end-point measurements of luminescence are acquired using a clear filter.
% is set by controls: 0 for no effect and ±100 for the full control effect.

Phosphatidylinositol 5-phosphate 4-kinase type-2 alpha (Homo sapiens), sequence (P48426 whole entry, looked up): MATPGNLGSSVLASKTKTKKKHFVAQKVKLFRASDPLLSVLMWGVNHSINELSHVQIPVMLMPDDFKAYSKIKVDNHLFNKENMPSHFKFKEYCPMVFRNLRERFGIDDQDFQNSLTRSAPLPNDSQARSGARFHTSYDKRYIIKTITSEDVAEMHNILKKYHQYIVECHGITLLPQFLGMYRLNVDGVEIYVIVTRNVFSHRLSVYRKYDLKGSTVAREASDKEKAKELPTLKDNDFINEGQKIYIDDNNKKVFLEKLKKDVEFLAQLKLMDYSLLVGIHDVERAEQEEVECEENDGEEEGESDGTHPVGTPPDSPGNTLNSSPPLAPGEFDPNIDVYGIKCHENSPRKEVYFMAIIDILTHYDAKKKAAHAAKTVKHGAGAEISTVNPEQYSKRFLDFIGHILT

Structure (SMILES) | max response
CCOc1ccc(-n2c(O)c(/C=N/Nc3nc(C)cc(C)n3)c3ccccc3c2=O)cc1 | 3.69%
CCOC(=O)c1ccc(Nc2cc3ccccc3c(=O)[nH]2)cc1 | 3.2%
Cc1cccc(CNC(=O)c2sc(=O)n(Cc3ccccc3C)c2C)c1 | 0.532%
O=C(Nc1ccc(Cl)cc1)C1Cc2c(-c3ccc4c(c3)OCO4)ccnc2O1 (stereo not drawn) | -13.4%
CCc1nc2c(OCc3ccc(C(F)(F)F)cc3)cccn2c1N(C)C(=O)CC(C)C | 9.67%
CCOc1cccc(/C=N/N2C(=O)CSC2=S)c1O | -51.6% (active)
CCCNC(=O)c1cc(C2CCCCN2C(=O)OC)on1 (stereo not drawn) | -2.43%
COc1ccc(C(NC(=O)C2CCN(CCCc3ccccc3)CC2)c2cccs2)cc1 (stereo not drawn) | -1.92%
CC(Sc1nnnn1C1CCCCC1)C(=O)O (stereo not drawn) | -91% (active)
Cc1ccc(/C=C/C(=O)Nc2cc(S(=O)(=O)N3CCCCCC3)ccc2OCC(F)(F)F)o1 | 2.97%
CC1(C)Cc2c(C#N)c(SCc3nc4ccccc4[nH]3)nc(N3CCOCC3)c2CO1 | 2.17%
CC1(Cc2ccccc2C#N)C(=O)Nc2ccc(-c3ccc4[nH]ccc4c3)cc21 (stereo not drawn) | -19.1%
CCCc1nc2c3ccccc3ccn2c1Cc1ccccc1C(F)(F)F | -0.571%
Cc1cc(O)ccc1-c1cc(C(=O)NCc2cc(C(F)(F)F)cc(C(F)(F)F)c2)[nH]n1 | -3.12%
C#CCOc1ccc(/C=C2/C(=O)NN(c3ccccc3)C2=O)cc1OC | -22.1%
CC(Sc1nnnn1C)C(=O)NC(=O)NC1CCCCC1 (stereo not drawn) | -0.0816%
CC(=O)Nc1ccc(S(=O)(=O)Oc2ccc(/C=N/N=C3/NC(=O)C(CC(=O)O)S3)cc2)cc1 (stereo not drawn) | -65% (active)
CC1(C)OC(=O)C2=C(C[C@@H](C3CCCCC3)O[C@@H]2c2ccc(Cl)cc2)O1 | 10.9%
COc1ccc(-c2cc(C(=O)Nc3ccccc3O)c3ccccc3n2)cc1 | -106% (active)
COc1ccc(C(C(=O)NCc2ccccc2)n2c(=O)c(-c3ccccc3)nc3ccccc32)cc1 (stereo not drawn) | 7.1%
Cc1cccc(C)c1NC(=O)C(c1ccc(C(F)(F)F)cc1)n1c(=O)c(-c2ccco2)nc2ccccc21 (stereo not drawn) | -54% (active)
Cc1nc(C(F)(F)F)ccc1C(=O)N1CCC1(C)C(=O)NS(=O)(=O)c1ccc(F)cc1F (stereo not drawn) | -1.9%

Structure (SMILES) | max response
O=C(Nc1ccc(F)cc1)C(CCc1ccccc1)N1CCN(CC(=O)N2CCCC2)CC1 (stereo not drawn) | -9.87%
CCc1c(C)nc2cc(-c3cccs3)[nH]n2c1=O | -0.23%
COc1cccc2c1C(=O)c1c(O)c3c(c(O)c1C2=O)CC(O)(C(C)=NNC(=O)c1ccc(Cl)c(Cl)c1)CC3OC1CC(N)C(O)C(C)O1 (stereo not drawn) | -61.1% (active)
CC(C)NC(=O)Nc1ccc2c(c1)C(=O)N([C@H](C)CO)C[C@H](C)[C@@H](CN(C)Cc1ccc(C(F)(F)F)cc1)OCCCC[C@@H](C)O2 | 10.4%
C=CCSc1nc2c(c(=O)[nH]c(=O)n2C)n1Cc1ccccc1 | 7.13%
O=C(CNC(=O)Cc1ccccc1)N=Nc1c(O)[nH]c2ccc(Br)cc12 | -6.57%
CC1CCN(C(=O)COC(=O)CCC(=O)c2cccs2)CC1 | -4%
CC(=O)Nc1ccc(C=Cc2ccc([N+](=O)[O-])cc2)cc1 | -5.32%
CC(=O)Nc1cc(-c2ccccc2F)cn2c(-c3cccc(C(F)(F)F)c3)cnc12 | -3.13%
COc1cccc(CNS(=O)(=O)c2ccc3c(c2)CC(C)N3C(C)=O)c1 (stereo not drawn) | -2.98%
Cc1cccc(-c2cnc(C(O)c3cc(C)cc(C)c3)[nH]2)c1 (stereo not drawn) | 0.164%
CC(=O)c1sc2nc(SCC(=O)N3CCCCC3)[nH]c(=O)c2c1C | -59.2% (active)
O=C(COC(=O)c1cccs1)NCc1cccs1 | -2.68%
CC(=O)c1ccc(S(=O)(=O)N2CCC3(CC2)OCCO3)cc1 | 1.8%
COc1ccc(NC(=O)C2Cc3c(-c4ccc(Cl)cc4)ccnc3O2)cc1 (stereo not drawn) | -2.22%
O=C(OCc1ccccc1)N1CCC2CC1c1ccc(-c3ccc4c(c3)OCO4)cc12 (stereo not drawn) | 14.4%
O=C1[C@H]2[C@@H](c3ccc(C(F)(F)F)cc3)N[C@]3(CCCN(Cc4ccc(Cl)cc4)C3=O)[C@H]2C(=O)N1Cc1ccccc1 | 6.21%
COC(=O)c1c(C)[nH]c(C)c1-c1ccc([N+](=O)[O-])cc1 | 8.82%
CSc1ncnc2c1ncn2CCCNCC(C)c1ccccc1 (stereo not drawn) | -2.55%
COC(=O)[C@@]12C[C@@H](CC(=O)N3CCC(c4ccccc4)CC3)C(=O)N(Cc3ccccc3)C1=CCC(C)(C)C2 | 3.29%
C=CC(=O)Nc1ccc(Nc2ccnc(Nc3ccc(N4CCN(C)CC4)cc3)n2)cc1 | -68.9% (active)
O=C(N/N=C/c1ccc([N+](=O)[O-])cc1)c1c[nH]c2ccccc12 | 1.35%

Structure (SMILES) | max response
O=C(CCc1ccc(O)cc1)NN=Cc1cc(Br)ccc1O | -16.2%
CC1(C(=O)NS(=O)(=O)c2cccs2)CCN1C(=O)Cc1ccc(-c2ccccc2)cc1 (stereo not drawn) | -0.507%
COc1ccc(/C=C(/CC(=O)Nc2ccc(C)cc2)c2nc3ccccc3s2)cc1 | -7.45%
CCOC(=O)C[C@H]1c2ccc(C(F)(F)F)cc2S(=O)(=O)N1c1ccccc1 | 2.77%
O=C(O)c1ccccc1/C=N/Nc1ccc(S(=O)(=O)Nc2ccc(Cl)cc2)cc1[N+](=O)[O-] | -7.22%
CC(C)Oc1cc(F)ccc1-c1cc(C(=O)Nc2cccc(Cl)c2)[nH]n1 | 0.377%
COc1ccc(NC(=O)CNC(=O)Cc2ccccc2)cc1OC | -2.31%
CN1CCN(c2ccc(NC(=O)c3cc(Cl)c4c(c3)OCCO4)cc2)CC1 | 3.06%
COc1cccc(/C=N\NC(=O)C2=NNC(=O)C2C)c1O (stereo not drawn) | -72.8% (active)
CCOc1ccccc1Nc1ccc(C(=O)O)cc1[N+](=O)[O-] | -1.68%
CC1=NN(c2ccc(Cl)c(C(=O)O)c2)C(=O)/C1=C/c1ccc(-c2ccccc2[N+](=O)[O-])o1 | -9.29%
O=c1ccc2c(-c3ccccc3S(=O)(=O)O)c3ccc(O)c(O)c3oc-2c1O | -99.8% (active)
CCn1c(COc2c(C)cccc2C)nnc1SCc1nc2ccccc2c(=O)[nH]1 | -1.01%
C#CCOCCOCCOCCNc1nc(N2CCN(C(=O)Cn3cc(CCO)nn3)CC2)nc(N2CCN(C(=O)Cn3cc(CCCN=C(N)N)nn3)CC2)n1 | 1.27%
Oc1[nH]c2ccc(Br)cc2c1N=Nc1nn[nH]n1 | -58.4% (active)
CC1CCN(c2ccc3c(c2)S(=O)(=O)c2cc(C(=O)O)ccc2C3=O)CC1 | -56.6% (active)
NC(Cc1ccccc1)c1csc(Nc2cc(Oc3ccccc3)ncn2)n1 (stereo not drawn) | 1.15%
Cc1cc(Br)cn2c(Cc3ccccc3C(F)(F)F)c(C3CCCCC3)nc12 | 10.4%
N#Cc1c2c(c(-c3ccccc3)[nH]c1=O)CCCC2 | -4.1%
NC1=CC(=O)C(=O)c2cccnc21 | -50.3% (active)
CC1(C(=O)NS(=O)(=O)c2ccccc2)CCN1C(=O)C1CCCCC1 (stereo not drawn) | 0.69%
O=C(CSc1nnnn1C1CCCC1)N1CCCCC1 | 1.79%

Structure (SMILES) | max response
CCN1CCN(CCNC(=O)c2ccc3c(c2)NC(=O)/C(=C\c2cccc(Cl)c2)S3)CC1 | -64.1% (active)
CCN(CC)c1ccc(C(=O)N/N=C/c2ccc(N3CCOCC3)cc2)cc1 | -1.97%
CCN(CC)CCN(C)C(c1ccnc2ccccc12)c1nnnn1-c1ccc2c(c1)OCCO2 (stereo not drawn) | -0.0355%
NS(=O)(=O)c1ccc(-c2ccc(/C=C3\SC(=O)NC3=O)o2)cc1 | -52.9% (active)
CCOc1ccc(CCN2C(=O)c3cccnc3C2=O)cc1OCC | -0.64%
COc1ccc(C(O)C(O)(C(=O)OC(C)C)c2ccc(C)cc2)cc1 (stereo not drawn) | -0.92%
CC(=O)c1cc(-c2ccccc2)[nH]c1N1CCCC1 | -3.68%
Cc1ccc(Cc2c(-c3ccc(Cl)cc3)nc3c4ccccc4ccn23)cc1 | 19.7%
N#Cc1c(-c2cccs2)nc(SCC(=O)c2ccc(Br)cc2)[nH]c1=O | -61.8% (active)
O=C(NC(=S)Nc1ccc(S(=O)(=O)N2CCOCC2)cc1)c1ccccc1[N+](=O)[O-] | -13.4%
O=C1OCCOC2CCCc3oc(-c4ccccc4)c1c32 (stereo not drawn) | -3.14%
O=C(Nc1nc(-c2ccncc2)cs1)C1COc2ccccc2O1 (stereo not drawn) | -62.8% (active)
CCC(CC)C(C(=O)NC1CCCC1)N1CCN(c2cc(C)nc3ccccc23)CC1 (stereo not drawn) | -1.13%
Cc1cc(C)n2c(Nc3c(C)cccc3C)c(CCc3ccccc3)nc2n1 | 0.703%
CCOC(=O)COc1nc(C)cc(C(F)(F)F)c1C#N | 3.55%
CN1CCN(C(=O)c2ccc(NC(=O)c3ccc(Br)o3)cc2)CC1 | -0.458%
CCOC(=O)C1Nc2ccc(C(F)(F)F)cc2C2C=CCC12 (stereo not drawn) | -55.4% (active)
Cc1ccnc(-n2sc3ccccc3c2=O)n1 | -98.6% (active)
CCCCCCCCN1C(=O)[C@H](CC(=O)NCc2cccc3ccccc23)C[C@@]2(C(=O)OC)CCCCC=C12 | 22.3%
COc1ccc(NC(=O)C(c2ccncc2)n2c(=O)c(-c3cc4ccccc4[nH]3)nc3ccccc32)cc1 (stereo not drawn) | 0.0077%
O=C1/C(=C/c2ccc(F)cc2)SC(=S)N1CCCC(=O)N1CCCCC1CCO (stereo not drawn) | 0.801%
O=C(CSc1nc2ccccc2s1)Nc1ccc(C(=O)O)cc1 | -69.8% (active)
